Shown is part of a subset that was picked to be rich in hits.
DUX4 inh: blocks DUX4-driven transcriptional activation | 293T-iDUX4 ZSCAN4-Gaussia luciferase reporter, 24 h; stronger effect = lower value | activity change, negative = inhibition, % (test concentration not listed) | 0.8% of 37,000 active | AID 1224904;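 active = mean inhibition of at least 10% in the main channel, exceeding the control channel by a set limit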
Hits are given with their value; – = inactive; ! = not confirmed by another sample.

SMILES | DUX4 inh
C[C@@H]1COCc2cn(nn2)CC[C@H](Cc2ccccc2)C(=O)N1 | –
CCNC(=O)C[C@@H]1CC[C@@H]2[C@H](COc3ccc(NS(C)(=O)=O)cc3C(=O)N2C)O1 | –
O=C(c1cccnc1)N1CC[C@H]2[C@H](CO)Nc3ccc(C#Cc4cccnc4)cc3[C@H]21 | –
Cc1cccc(-c2ccc(C3[C@@H]4CN(C(=O)Nc5ccccc5)C[C@H]3N4)cc2)c1 (stereo partly drawn) | –
COc1ccccc1CN1[C@H](CO)[C@@H](c2ccccc2)C12CN(C(C)=O)C2 | –
CC(=O)N1CCCCN2[C@H](C1)[C@H](c1ccc(C#Cc3ccccc3F)cc1)[C@@H]2CO | –
O=C(c1cccc(F)c1)N1CC[C@@H]2[C@H](CO)Nc3ccc(C#Cc4ccc(F)cc4)cc3[C@@H]21 | -42
CC(=O)N(C)C[C@H]1OCc2ccccc2-c2ccccc2C(=O)N([C@H](C)CO)C[C@H]1C | –
COc1ccc2c3c(n(C)c2c1)[C@H](CO)NCC31CN(Cc2ccc(Cl)cc2)C1 | -48.2
C[C@@H]1CN([C@H](C)CO)C(=O)c2c(c3ccccc3n2C)-c2ccccc2CO[C@H]1CN(C)Cc1ccc(O)cc1 | –
COCCNC(=O)C[C@@H]1C[C@H]2c3cc(NC(=O)Nc4ccccc4F)ccc3O[C@H]2[C@H](CO)O1 | –
OC[C@@H]1[C@H](c2ccc(C#Cc3cccnc3)cc2)[C@H]2CN(Cc3ccccc3F)CCCCN12 | -57
C[C@H](CO)N1C[C@H](C)[C@@H](CN(C)S(C)(=O)=O)OCc2ccccc2-c2c(n(C)c3ccccc23)C1=O | –
O=C(C[C@@H]1CC[C@H]2[C@@H](COC[C@@H](O)CN2C(=O)c2cccnc2)O1)NCc1ccc(Cl)cc1 | –
CN1[C@@H]2c3ccc(-c4ccccc4)c(=O)n3C[C@@H]2[C@@H](CO)[C@@H]1C(=O)NCCc1ccccc1 | –
CCCC(=O)N1CC2(C1)CN(Cc1ccncc1)[C@H](CO)c1[nH]c3cc(OC)ccc3c12 | –
C[C@H]1COCc2cn(nn2)CC[C@@H](Cc2ccccc2)C(=O)N1 | –
C[C@@H]1CN([C@H](C)CO)C(=O)c2c(c3ccccc3n2C)-c2ccccc2CO[C@@H]1CN(C)Cc1cccc2c1OCCCO2 | –
O=C(C1CCCCC1)N1CC2(C1)[C@H](c1ccccc1)[C@@H](CO)N2Cc1ccc(Cl)cc1 | -50.6
O=C(C1CCCC1)N1CC2(C1)[C@@H](c1ccccc1)[C@@H](CO)N2Cc1ccc(Cl)cc1 | –
O=C(Cc1ccncc1)N1CC(=O)N2[C@@H](CO)[C@H](c3ccc(C4=CCCC4)cc3)[C@@H]2C1 | –
CC(C)CC#Cc1ccc([C@@H]2[C@@H](CO)N3C(=O)CN(C(=O)Cc4ccccc4)C[C@H]23)cc1 | –
CNC(=O)C[C@H]1CC[C@@H]2[C@H](COc3ccc(NC(=O)Nc4ccccc4F)cc3C(=O)N2C)O1 | –
C[C@H]1CN([C@@H](C)CO)C(=O)c2c(c3ccccc3n2C)-c2ccccc2CO[C@H]1CN(C)S(=O)(=O)CC(F)(F)F | –
C[C@H]1CN([C@@H](C)CO)C(=O)c2ccccc2-c2ccccc2CO[C@@H]1CN(C)Cc1ccc(Cl)c(Cl)c1 | -42
SMILES | DUX4 inh
COCC(=O)N1CC(=O)N2[C@H](CO)[C@H](c3ccc(C#Cc4cccnc4)cc3)[C@H]2C1 | -21.7
COc1cccc(CN2[C@@H](CO)[C@@H](c3ccccc3)C23CN(C(=O)C2CCC2)C3)c1 | –
COc1ccccc1NC(=O)N1C[C@H](O)COC[C@@H]2O[C@H](CC(=O)NCc3ccccc3)CC[C@H]21 | –
CO[C@H]1CN(C)C(=O)c2ccc(NC(=O)C3CCCC3)cc2OC[C@H](C)N(CCC(F)(F)F)C[C@@H]1C | –
C[C@H](CO)N1C[C@H](C)[C@H](CN(C)Cc2ccc3c(c2)OCO3)OCc2ccccc2-c2ccccc2C1=O | –
C[C@@H]1CN([C@H](C)CO)C(=O)CCCn2nncc2CO[C@H]1CN(C)S(=O)(=O)c1ccccc1C#N | –
COc1cccc(NC(=O)N2CC(=O)N3[C@H](CO)[C@@H](c4ccc(C#CC5CCCCC5)cc4)[C@@H]3C2)c1 | –
O=C(C[C@@H]1C[C@H]2c3cc(NC(=O)C4CCC4)ccc3O[C@H]2[C@@H](CO)O1)NC1CCCC1 | –
OC[C@H]1[C@H](c2ccc(C#Cc3cccnc3)cc2)[C@@H]2CN(Cc3ccccc3F)CCCCN12 | -38
N#C[C@@H]1[C@@H](c2ccccc2-c2cccc(F)c2)[C@@H](CO)N1C(=O)NC1CCCCC1 | -29
COCC(=O)NC[C@H]1N[C@H](CO)[C@@H]1c1ccc(-c2ccccc2F)cc1 | –
O=C(C1CCOCC1)N1C[C@@H]2N[C@H](C1)C2c1ccc(-c2cncnc2)cc1 (stereo partly drawn) | –
Fc1ccccc1-c1ccc(C2[C@@H]3CN(Cc4ccccc4)C[C@H]2N3)cc1 (stereo partly drawn) | -24!
O=C(C[C@H]1CC[C@H]2[C@@H](COC[C@H](O)CN2CC2CCOCC2)O1)NCc1ccc(Cl)cc1 | -28.8
C[C@@H]1CN([C@H](C)CO)C(=O)c2c(c3ccccc3n2C)-c2ccccc2CO[C@@H]1CN(C)Cc1cccc(C(F)(F)F)c1 | –
N#C[C@@H]1[C@@H](c2ccc(-c3cccc(F)c3)cc2)[C@@H](CO)N1C(=O)NC1CCCC1 | –
COCC(=O)N1CC(=O)N2[C@@H](CO)[C@@H](c3ccc(C#Cc4cccnc4)cc3)[C@@H]2C1 | –
CC(C)NC(=O)N1[C@@H]2c3ccc(-c4ccccc4F)c(=O)n3C[C@@H]2[C@@H](CO)[C@@H]1C(=O)NC1CCC1 | –
CC(=O)N1[C@@H]2c3ccc(-c4ccncc4)c(=O)n3C[C@@H]2[C@@H](CO)[C@@H]1C(=O)NC1Cc2ccccc2C1 | –
COc1ccc2c3c([nH]c2c1)[C@H](CO)N(C(=O)Nc1ccc(F)cc1)CC31CN(CC2CC2)C1 | –
C[C@@H]1CN([C@@H](C)CO)C(=O)c2ccccc2-c2ccccc2CO[C@@H]1CN(C)Cc1ccc(Cl)c(Cl)c1 | -30.7
CNC(=O)C[C@H]1CC[C@H]2[C@@H](COc3ccc(NC(=O)Nc4ccccc4OC)cc3C(=O)N2C)O1 | –
C[C@H](CO)N1C[C@H](C)[C@@H](CN(C)C(=O)Nc2ccccc2C(F)(F)F)OCc2ccccc2-c2c(n(C)c3ccccc23)C1=O | –
O=C(C1CCCC1)N1CC2(C1)[C@@H](c1ccccc1)[C@H](CO)N2Cc1ccccc1F | –
O=C(c1ccccc1F)N1CC[C@@H]2[C@H](CO)Nc3ccc(C#Cc4ccc(F)cc4)cc3[C@@H]21 | -33
SMILES | DUX4 inh
C[C@@H]1CN([C@H](C)CO)C(=O)c2c(c3ccccc3n2C)-c2ccccc2CO[C@H]1CN(C)C | –
CO[C@H]1CN(C)C(=O)c2ccc(NC(=O)c3cccc(F)c3)cc2OC[C@@H](C)NC[C@H]1C | –
O=C(C[C@H]1C[C@@H]2c3cc(NC(=O)Nc4ccccc4F)ccc3O[C@@H]2[C@H](CO)O1)NCc1cc(F)ccc1F | –
O=C(CN1CCOCC1)N1CCCCN2[C@@H](CO)[C@@H](c3ccc(C#Cc4ccccc4F)cc3)[C@@H]2C1 | –
Cc1noc(C)c1NC(=O)N(C)C[C@H]1Oc2cc(C#CCN(C)C)ccc2S(=O)(=O)N([C@@H](C)CO)C[C@H]1C | –
CC(C)(O)C#Cc1ccc([C@@H]2[C@H]3CN(Cc4ccccc4F)CCCCN3[C@H]2CO)cc1 | –

Source: PubChem BioAssay
